Molecules are shown by their SMILES. Unmarked numbers belong to inactive results. Activity calls are given as the source filed them. Calls follow the shape of the dose curve; as a rule, active = well fitted curve in the direction sought with a large enough effect; inconclusive = small, poorly fitted or top-dose-only effect, or another doubt; inactive = no such curve, though single readings can be large or run the other way.

Chain of Hexokinase-4 (Homo sapiens) + Glucokinase regulatory protein (Homo sapiens) (P35557 whole entry, looked up): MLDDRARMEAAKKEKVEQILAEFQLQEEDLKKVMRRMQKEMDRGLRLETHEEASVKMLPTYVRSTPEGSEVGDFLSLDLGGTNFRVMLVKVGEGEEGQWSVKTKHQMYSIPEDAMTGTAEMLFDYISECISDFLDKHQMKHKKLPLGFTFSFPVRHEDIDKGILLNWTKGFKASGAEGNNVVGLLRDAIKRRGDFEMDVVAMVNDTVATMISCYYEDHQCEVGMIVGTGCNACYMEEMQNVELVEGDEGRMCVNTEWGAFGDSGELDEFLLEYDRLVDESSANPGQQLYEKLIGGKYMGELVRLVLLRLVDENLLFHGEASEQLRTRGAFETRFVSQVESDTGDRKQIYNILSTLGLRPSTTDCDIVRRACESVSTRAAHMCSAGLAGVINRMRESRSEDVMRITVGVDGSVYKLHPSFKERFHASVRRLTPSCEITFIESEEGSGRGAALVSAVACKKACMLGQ
Chain of Hexokinase-4 (Homo sapiens) + Glucokinase regulatory protein (Homo sapiens) (Q14397 whole entry, looked up): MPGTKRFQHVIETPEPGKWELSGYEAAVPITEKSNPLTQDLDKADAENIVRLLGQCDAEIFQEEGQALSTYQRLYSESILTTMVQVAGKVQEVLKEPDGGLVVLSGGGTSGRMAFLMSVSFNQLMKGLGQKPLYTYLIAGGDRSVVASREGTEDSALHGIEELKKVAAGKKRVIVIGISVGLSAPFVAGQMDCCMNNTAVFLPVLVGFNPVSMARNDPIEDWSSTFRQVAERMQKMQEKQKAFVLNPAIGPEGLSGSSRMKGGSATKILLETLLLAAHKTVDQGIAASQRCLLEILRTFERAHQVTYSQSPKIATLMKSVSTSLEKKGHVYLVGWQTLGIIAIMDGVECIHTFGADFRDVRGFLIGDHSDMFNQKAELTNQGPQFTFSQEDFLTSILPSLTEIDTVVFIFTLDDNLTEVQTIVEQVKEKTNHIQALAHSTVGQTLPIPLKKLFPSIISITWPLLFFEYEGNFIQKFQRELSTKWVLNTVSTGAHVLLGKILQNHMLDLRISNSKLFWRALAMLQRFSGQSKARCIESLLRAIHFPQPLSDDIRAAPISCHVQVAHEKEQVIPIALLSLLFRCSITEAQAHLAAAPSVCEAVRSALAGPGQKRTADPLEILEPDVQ

This assay has as its target Hexokinase-4 (Homo sapiens) + Glucokinase regulatory protein (Homo sapiens) (UniProt P35557+Q14397). Briefly: qHTS assay for inhibitors of recombinant human GCK-GKRP interaction: ADP-Glo assay (AID 743206).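 Also: plate controls were DMSO plus enzyme for no effect and no enzyme for full effect.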 To be noted: ADP-Glo luminescence, 60 min, 0% = vehicle-only wells with enzyme present; series mostly up to 76.9 µM; activity, positive = activation: at the top concentration. An excerpt: Glucokinase (GCK) is a glucose sensor in hepatocytes and pancreatic beta-cells. Hepatic GCK is regulated by glucokinase regulatory protein (GKRP), which is predominantly localized to the liver. GKRP binds to GCK inhibiting its activity in the fasting state while in the presence of glucose the GKRP is displaced. There is an additional layer of regulation by fructose 1-phosphate and fructose 6-phosphate, which inhibit and enhance the GCK-GKRP interaction, respectively. GCK plays a role in glucose homeostasis and there is an interest in the development of strategies to activate GCK to lower blood glucose levels in type 2 diabetes. To date the majority of effort has focused on direct activation of GCK and the assays developed herein look to activate GCK by inhibiting its binding to GKRP. A compound that inhibits the interaction of GCK with GKRP could be important for the treatment of diabetes and can also be used as a tool compound to further elucidate GCK-GKRP biology. To that end, we have developed a sensitive HTS biochemical assay where in GCK activity is coupled to luciferase to interrogate the GCK-GKRP interaction. This assay was screened against a small compound library to look for modulators of activity.
2 uL of 15 nM GST-GCK and 15 nM FLAG-GKRP proteins with 2 uM S6P (columns 1-2, 4-48; Millipore, Billerica, MA) are dispensed into Greiner, white solid-bottom 1536-well assay plates; columns 3 receive buffer without GCK as a control for maximum inhibition. Compounds (23 nL) are then transferred via Kalypsys pin tool equipped with 1536-pin array (10 nL slotted pins, V&P Scientific, San Diego, CA). The library compounds are in columns 5-48 and columns 1-4 serve as controls with DMSO in columns 1 and 3 and 26 mM 1:1.5 fold serial of gluckokinase activator (GKA-EMD) in column 2 and 26 mM of the glucokinase activator (GKA-EMD) in column 4. Following addition of compound, 1 uL of ATP […] is added, and the plate is incubated for 60 minutes at room temperature. The amount of ADP is then quantified by the ADP-Glo Kit (Promega, Madison, WI). First, 2 uL of the first kit reagent is added, and the reaction is incubated for 45 minutes; then, 4 uL of the second kit reagent are added and the reaction is incubated for 30 minutes at which time the luminescence is read on a Viewlux plate reader (Perkin-Elmer, Waltham, MA). The final concentration of reagents in the reaction are 0.4 mM ATP, 25 mM Hepes pH 7.6, 25 mM KCl, 2 mM MgCl2, 1 mM DTT, 0.025% BSA, 0.01% Tween 20, 5 mM glucose. Data are normalized to DMSO-treated control columns with (maximum signal) and without (minimum signal) enzyme.
(qHTS replaces the single test concentration by a dilution series.)
As to `CCCn1cnc2c1c(=O)n(CCCCC(C)=O)c(=O)n2C`, the “activity, positive = activation” value was 2.04%.

Take `CCN(CC)CCOC(=O)C1(C2CCCCC2)CCCCC1`: the “activity, positive = activation” value is 4.86%.

As to `Cc1cc(N)c2ccccc2[n+]1CCCCCCCCCC[n+]1c(C)cc(N)c2ccccc21`, the “activity, positive = activation” value is -13.2%.

`CN(C)CCCN1c2ccccc2Sc2ccc(Cl)cc21`: the “activity, positive = activation” value is -1.31%.

On to `C[C@]12C[C@H](O)[C@H]3[C@@H](CCC4=CC(=O)CC[C@@]43C)[C@@H]1CC[C@@H]2C(=O)CO`, for which the “activity, positive = activation” value was -2.03%.

Consider `CCCCCCCCCCCCCCCC(=O)NCCO`, for which the “activity, positive = activation” value was 4.02%.

Take `CSc1ccc2c(c1)C(N1CCN(C)CC1)Cc1ccccc1S2` (stereo not given): the “activity, positive = activation” value was 5.89%.

As to `CC(=O)OCC(=O)[C@@]1(O)CC[C@H]2[C@@H]3CCC4=CC(=O)CC[C@]4(C)[C@H]3C(=O)C[C@@]21C`, the “activity, positive = activation” value is 1.77%.

As to `O=C1N=C(O)CN1/N=C/c1ccc(-c2ccc([N+](=O)[O-])cc2)o1`, the “activity, positive = activation” value was 4.1%.

In the case of `OCc1cc(C(O)CNCCCCCCOCCCCc2ccccc2)ccc1O` (stereo not given), the “activity, positive = activation” value was -1.25%.

For the molecule `C[C@]12CC[C@@H]3c4ccc(O)cc4CC[C@H]3[C@@H]1CCC2=O`, the “activity, positive = activation” value was 3.15%.

For the molecule `CC(C(O)c1ccc(O)cc1)N1CCC(Cc2ccccc2)CC1` (stereo not given), the “activity, positive = activation” value is 2.42%.

On to `CNCCC(Oc1ccc(C(F)(F)F)cc1)c1ccccc1` (stereo not given), for which the “activity, positive = activation” value was -2%.

With `CN1CCN(C2Cc3ccccc3Sc3ccc(Cl)cc32)CC1` (stereo not given), the “activity, positive = activation” value is -2.73%.

Take `CC[C@H]1CN2CCc3cc(OC)c(OC)cc3[C@@H]2C[C@@H]1C[C@H]1NCCc2cc(OC)c(OC)cc21`: the “activity, positive = activation” value is -1.69%.

As for `Nc1ncnc2c1ncn2[C@@H]1O[C@H](CO)[C@@H](O)[C@H]1O`, the “activity, positive = activation” value is 3.13%.

With `CC1=C(CC(=O)O)c2cc(F)ccc2/C1=C\c1ccc(S(C)(=O)=O)cc1`, the “activity, positive = activation” value is -2.67%.

On to `CNCCCC1c2ccccc2C=Cc2ccccc21`, for which the “activity, positive = activation” value is -1.72%.

Turning to `CNCC(O)c1ccc(O)c(O)c1` (stereo not given), the “activity, positive = activation” value was 2.58%.

In the case of `CCN(CC)CCNC(=O)c1cc(Cl)c(N)cc1OC`, the “activity, positive = activation” value is 2.48%.

For the molecule `CCN(CC)CCCC(C)Nc1c2ccc(Cl)cc2nc2ccc(OC)cc12` (stereo not given), the “activity, positive = activation” value was 1.29%.

`CC1=C(/C=C/C(C)=C/C=C/C(C)=C/C(=O)O)C(C)(C)CCC1`: the “activity, positive = activation” value is 5.09%.

Take `NC(=O)c1ncn([C@@H]2O[C@H](CO)[C@@H](O)[C@H]2O)n1`: the “activity, positive = activation” value was 4.4%.

With `CC1=C(CC(=O)O)c2cc(F)ccc2/C1=C\c1ccc(S(C)=O)cc1` (stereo not given), the “activity, positive = activation” value was 1.42%.

Take `CC(C)(C(=O)O)c1ccc(C(O)CCCN2CCC(C(O)(c3ccccc3)c3ccccc3)CC2)cc1` (stereo not given): the “activity, positive = activation” value was 4.22%.

As for `CC(CN1c2ccccc2Sc2ccccc21)N(C)C` (stereo not given), the “activity, positive = activation” value is 2.33%.

As to `N=c1c[n+](N2CCOCC2)[n-]o1`, the “activity, positive = activation” value was 2.51%.

Consider `CSc1ccc2c(c1)N(CCC1CCCCN1C)c1ccccc1S2` (stereo not given), for which the “activity, positive = activation” value was -1.24%.

Turning to `C=Cc1c(C)c2cc3[nH]c(cc4nc(cc5nc(cc1[nH]2)C(C)=C5CCC(=O)O)C(CCC(=O)O)=C4C)c(C)c3C=C`, the “activity, positive = activation” value is 9.86%.

For the molecule `CN(C)CC[C@@H](c1ccc(Cl)cc1)c1ccccn1`, the “activity, positive = activation” value is 4.83%.

Consider `CCN(CC)C(C)CN1c2ccccc2Sc2ccccc21` (stereo not given), for which the “activity, positive = activation” value is -1.66%.

Consider `NC1CCN(c2cccc(Cl)n2)CC1`, for which the “activity, positive = activation” value was -1.04%.

As to `CNC(=O)Oc1ccc2c(c1)[C@]1(C)CCN(C)[C@@H]1N2C`, the “activity, positive = activation” value is 4.05%.

`COC(=O)C1=C(C)NC(C)=C(C(=O)OC)C1c1ccccc1[N+](=O)[O-]`: the “activity, positive = activation” value is 3.53%.

As to `C#CCN(C)Cc1ccccc1`, the “activity, positive = activation” value was -0.0478%.

On to `CC(C)C(=O)c1c(C(C)C)nn2ccccc12`, for which the “activity, positive = activation” value was 1.3%.

`CC(C)NC[C@H](O)c1ccc(O)c(O)c1`: the result was inactive.

`CC(C)(C)c1onc(OCP(=O)(O)O)c1CC(N)C(=O)O` (stereo not given): the result was inactive.

For `CC(C)(C)[C@]1(O)CCN2C[C@H]3c4ccccc4CCc4cccc(c43)[C@@H]2C1`, the result was inactive.

As to `C[C@](N)(Cc1ccc(O)cc1)C(=O)O`, the “activity, positive = activation” value is 2.99%.

For the origin of these results see PubChem BioAssay (NCATS).
